Most compounds without a hit are left out; they make up all but 4.6% or so of the library.
GRIN3A LBD mod = binders of NR3A ligand-binding domain, primary screen, biophysical, differential scanning fluorimetry, uHTS. Glutamate receptor ionotropic, NMDA 3A (GRIN3A) ligand-binding domain. NR3A LBD differential scanning fluorimetry, Tm shift; 0% = protein alone, 100% = glycine-bound protein. Tm shift relative to glycine control, % at 25 µM. actives 2.5% (n = 340,000). AID 1259313, 2017;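 active means melting temperature shift of at least 10% of the positive control shift, at one fixed dose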
ADAM10 inh = human ADAM10 inhibitors, primary screen, biochemical, QFRET, HTS. Disintegrin and metalloproteinase domain-containing protein 10 (Homo sapiens), O14672. recombinant ADAM10, EDANS/DABCYL FRET peptide cleavage, 3 h. inhibition, % at 7 µM. actives 0.62% (n = 370,000). AID 720582, 2013;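 active means inhibition above a per-campaign cutoff equal to the mean of compounds falling between control-based bounds plus 3 SD, cut at about 20% in these data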;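 further: 0% = DMSO wells while the 100% control is not disclosed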
Target sequence (O14672 214-748 limits assumed): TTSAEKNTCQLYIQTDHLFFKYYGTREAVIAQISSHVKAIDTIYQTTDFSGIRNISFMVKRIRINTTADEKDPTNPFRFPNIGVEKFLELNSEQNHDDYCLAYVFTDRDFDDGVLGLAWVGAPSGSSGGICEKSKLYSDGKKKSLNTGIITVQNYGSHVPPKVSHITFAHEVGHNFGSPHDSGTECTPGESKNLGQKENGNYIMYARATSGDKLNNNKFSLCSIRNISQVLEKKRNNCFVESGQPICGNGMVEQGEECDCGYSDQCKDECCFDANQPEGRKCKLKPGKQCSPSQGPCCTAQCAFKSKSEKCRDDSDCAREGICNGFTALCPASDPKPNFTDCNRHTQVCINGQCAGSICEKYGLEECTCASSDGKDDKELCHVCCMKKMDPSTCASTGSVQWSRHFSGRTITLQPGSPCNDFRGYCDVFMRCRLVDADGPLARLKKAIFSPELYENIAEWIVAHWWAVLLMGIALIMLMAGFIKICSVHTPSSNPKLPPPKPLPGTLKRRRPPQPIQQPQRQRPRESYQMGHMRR
ADAM17 inh = ADAM17 inhibitors, primary screen, biochemical, QFRET; recombinant ADAM17, EDANS/DABCYL FRET peptide cleavage; inhibition, % at 6.95 µM; actives 0.83% (n = 370,000);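 active means inhibition above the mean of compounds lying between control limits plus 3 SD, set per campaign, cut at about 8.5% in these data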;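 further: 0% = DMSO-only wells as the low control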
FAS TE block = FAS thioesterase domain inhibitors, primary screen, biochemical, fluorescence intensity, uHTS; Fatty acid synthase (Homo sapiens), P49327; inhibition, % at 15 µM; recombinant FAS-TE, OMFH fluorogenic substrate, fluorescence endpoint; actives 0.67% (n = 360,000);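 active means compounds whose normalised, plate-corrected inhibition of enzyme fluorescence in the single-dose primary screen is 50% or more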;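 further: 0% = DMSO with enzyme and 100% = substrate without enzyme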
proKLK7 act = proKLK7 zymogen activators, primary screen, biochemical, fluorescence intensity | activation, % at 7 µM | actives 0.9% (n = 370,000) | Kallikrein-7 (Homo sapiens), P49862 | purified proKLK7, EDANS-DABCYL substrate fluorescence; 100% is mature enzyme control, 0% vehicle;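 active means activation above the mean of all tested compounds plus 3 SD, computed per campaign excluding outliers beyond control limits, cut at about 13% in these data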
FAS-TE conf = FAS thioesterase domain inhibitors, confirmation, biochemical, fluorescence intensity, single concentration; shares compounds with FAS TE block; recombinant FAS-TE, OMFH fluorogenic substrate; inhibition, % at 15 µM; actives 45% (n = 2,300); AID 624325, 2012;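 active means compounds inhibiting the enzyme by at least 50% at 15 µM in any one of the replicates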;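 further: 0% = enzyme with DMSO only and 100% = wells lacking enzyme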
* hit, by the source's call; i = inactive; x = not tested or not shown.

SMILES	GRIN3A LBD mod	ADAM10 inh	ADAM17 inh	FAS TE block	proKLK7 act	others
CN(C)C(=S)SSC(=S)N(C)C	19.3*	-5.2	-4.5	-6.9	-0.1
Cc1cccc(C)c1-n1nnnc1C(c1cc2ccccc2o1)N1CCC(n2c(=O)[nH]c3ccccc32)CC1 (stereo unspecified)	x	2.1	-1.9	81.4*	0.6	FAS-TE conf=-1.9
CC(C)n1c(=O)c(C=Nc2cccc([N+](=O)[O-])c2)c(O)n(CCc2ccccc2)c1=O	-6.4	6.4	1.5	57.2*	0.6	FAS-TE conf=18.2
COc1ccc(-c2cc(=Nc3cccc(C(=O)O)c3)c3cc(C)ccc3o2)cc1	-1.5	i	-486.0	3.8	-8.4
COC1C(OC(=O)c2ccc(C)[nH]2)C(O)C(Oc2ccc3c(O)c(NC(=O)c4ccc(O)c(CC=C(C)C)c4)c(=O)oc3c2Cl)OC1(C)C (stereo unspecified)	19.9*	9.2	6.3	10.4	-0.3
COC(=O)C1C(c2ccccc2)CC2CCC1N2C (stereo unspecified)	x	-0.9	-1.8	x	-0.1
CCn1c(=O)n(CC(=O)N2CCC3(CC2)OCCO3)c(=O)c2ccccc21	14.0*	-3.7	0.1	-8.8	-0.3
CCN1CCN(Cc2ccccc2C)CC1	40.3*	-0.3	-0.1	-7.9	0.2
Cc1ccc(NP(=O)(Oc2ccccc2)Oc2ccccc2)cc1	-2.2	0.7	-1.4	-2.2	-0.3
COc1ccccc1N	x	-3.0	0.9	x	-0.7
CC(C)(C)c1cc(O)ccc1O	x	-10.9	-7.2	x	-0.3
CC[C@@H]1C[C@H]2CC[C@H](O2)[C@H](C)C(=O)O[C@@H](C)C[C@@H]2CC[C@@H](O2)[C@@H](C)C(=O)O[C@H](C)C[C@H]2CC[C@H](O2)[C@H](C)C(=O)O[C@@H](C)C[C@@H]2CC[C@@H](O2)[C@@H](C)C(=O)O1	x	-7.3	-0.6	x	0.0
O=C(Nc1ccc(Cl)cc1)OC1CN2CCC1CC2 (stereo unspecified)	7.7	10.8	0.8	-2.5	0.7
COc1cccc(NP(=O)(Oc2ccccc2)Oc2ccccc2)c1	1.1	13.7	6.5	10.5	-0.6
Cc1cc(N2CCNC[C@H]2C)ccc1N1CCN[C@@H](C)C1	x	2.5	1.1	x	-0.5
O=c1[nH]c(=S)n(-c2ccccc2F)c(O)c1C=NCc1ccco1	14.4*	3.6	-0.6	-7.9	0.8
O=c1[nH]c(=S)[nH]c(O)c1N=Nc1cc(S(=O)(=O)Nc2ccc(Cl)cc2)ccc1Cl	12.8*	-10.1	-0.2	44.2	0.4
COC(=O)[C@@]1(O)c2c(oc3cccc(O)c3c2=O)C=C[C@H]1O	x	-4.3	-1.9	x	0.9
Cc1cc(C)cc(N2C(=O)NC(=O)/C(=C\C=C\c3ccco3)C2=O)c1	11.7*	-1.4	-0.5	-12.3	0.2
COCCCn1c(N)c(C(=O)NCc2ccco2)c2nc3ccccc3nc21	1.3	i	-391.9	x	33.5*
CC(C)c1onc(C(=O)N2CCC3(CC2)OCCO3)c1[N+](=O)[O-]	16.3*	-4.3	4.2	-3.5	0.2
O=C1C2CC=CCC2C(=O)N1SC(Cl)(Cl)Cl (stereo unspecified)	x	5.5	-1.7	x	-0.1
c1ccc(Cn2nnnc2C2CN=C(c3ccccc3)c3ccccc3N2)cc1 (stereo unspecified)	x	-1.5	-2.9	x	1.0
OCCN1C2CCC1CC(O)(c1ccc(F)cc1)C2 (stereo unspecified)	0.9	-1.6	-2.2	-9.1	-0.1
CCOc1ccc(NC(=O)c2ccc(NC(=O)COC(=O)Cc3ccccc3)cc2)cc1	17.3*	-0.9	-2.6	-9.1	0.4
SMILES	GRIN3A LBD mod	ADAM10 inh	ADAM17 inh	FAS TE block	proKLK7 act	others
O=c1[nH]c(=O)n(Cc2ccccc2)c(O)c1/C=C1\C=Nc2ccccc21	10.1*	-6.5	-1.2	-7.2	-0.2
N#Cc1ccc(NC(=S)N2Cc3cc(Br)ccc3-n3nncc3C2)cc1	x	1.2	5.4	x	1.0
Cc1cc(O)c2c(c1)C(=O)[C@@]13C(=C2O)C(=O)[C@H]2C(O)[C@@H]1[C@H]1C(O)[C@@H]3C(=O)C3=C(O)c4c(O)cc(C)cc4C(=O)[C@@]312 (stereo partly specified)	x	8.0	2.5	x	0.0
CC(C)(C)NC(=O)CN1C(=O)[C@@H](Cc2c[nH]c3ccccc23)N=C(c2ccccc2)c2ccccc21	x	6.7	3.8	x	-0.1
COc1cccc(C(c2nnnn2Cc2ccccc2)N2CCC(n3c(=O)[nH]c4ccccc43)CC2)c1OC (stereo unspecified)	x	16.4	4.2	20.3	0.2
OC1CCCCC1N1CCC(c2ccccc2)CC1 (stereo unspecified)	0.6	-0.6	-1.8	-1.6	0.0
C=CCCC(NC(=O)OCc1ccccc1)P(=O)(Oc1ccccc1)Oc1ccccc1 (stereo unspecified)	x	5.2	1.2	x	x
O=c1[nH]c2cc(Cl)ccc2n1C1CCN(Cc2ccc(-c3nc4ccccc4nc3-c3ccccc3)cc2)CC1	x	-8.0	0.2	x	-2.5
CC1C(c2ccccc2)OCCN1C (stereo unspecified)	11.2*	-6.0	-7.3	-3.0	0.1
CCCCn1c(NC(=O)c2ccc(Br)o2)c(C(=O)OCC)c2nc3ccccc3nc21	-12.1	i	i	34.1	18.6*
C=CCn1c(O)c(C(C)=Nc2cccc(C(F)(F)F)c2)c(=O)[nH]c1=O	12.5*	-6.7	-3.5	1.2	-0.1
Nc1c(C(=O)NCCc2ccccc2)c2nc3ccccc3nc2n1CCN1CCOCC1	11.6*	-474.0	-199.1	17.1	-18.8
O=C(Nc1ccc(C(F)(F)F)cc1)c1cccn(Cc2ccc3c(c2)OC(F)(F)O3)c1=O	25.0*	7.5	-0.1	43.1	0.1
CCCNC(=O)N1[C@H]2CC[C@@H]1C(C(=O)OC)=C(c1ccc(Cl)c(C(F)(F)F)c1)C2	23.7*	3.2	3.0	0.0	-0.2
CC(c1ccccc1)n1cc(C(=O)NC2CCCC2)nn1 (stereo unspecified)	x	9.2	1.3	x	-0.1
Cn1cc(P(=S)(c2ccccc2)c2ccccc2)c2ccccc21	x	13.8	6.9	x	x
COC(=O)C[C@]1(C(=O)OC)CN(C#N)N(c2ccc(Cl)cc2)C12c1ccccc1-c1ccccc12	1.6	30.6*	6.8	14.9	0.0
O=c1[nH]c2ccccc2n1C1CCN(C(c2cccc3ccccc23)c2nnnn2Cc2ccccc2)CC1 (stereo unspecified)	x	18.0	6.1	80.2*	0.9	FAS-TE conf=27.6
Cc1cccc(C)c1-n1nnnc1C(c1ccccc1OC(F)(F)F)N1CCC(n2c(=O)[nH]c3ccccc32)CC1 (stereo unspecified)	x	-12.2	-4.7	54.2*	0.0	FAS-TE conf=22.4
